Records with an inconclusive call do not appear. Calls of active or inactive are those of the source. The calls were made as follows, unless noted: active = hit-call score of the fitted dose curve at least 0.9, where 1 is the maximum; inactive = score below 0.9.
Key:
[1] = biological target: Ratio of Nucleoli Translocation and Cytoplasm, AR (gene 367) (UniProt P10275); experiment: UPITT_HCI_U2OS_AR_TIF2_Nucleoli_Cytoplasm_Ratio_Antagonist: University of Pittsburgh U2OS Androgen Receptor-Transcriptional Intermediary Factor 2 (AR-TIF2) Antagonism High Content Imaging Assay for Ratio of Nucleoli Translocation and Cytoplasm (AID 2283999; active = hit-call score of the fitted dose curve at least 0.9, where 1 is the maximum;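 also: antagonists lower the DHT-driven ratio of nucleolar to cytoplasmic red signal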)
Sequence of Ratio of Nucleoli Translocation and Cytoplasm, AR (gene 367) (P10275 whole entry, looked up): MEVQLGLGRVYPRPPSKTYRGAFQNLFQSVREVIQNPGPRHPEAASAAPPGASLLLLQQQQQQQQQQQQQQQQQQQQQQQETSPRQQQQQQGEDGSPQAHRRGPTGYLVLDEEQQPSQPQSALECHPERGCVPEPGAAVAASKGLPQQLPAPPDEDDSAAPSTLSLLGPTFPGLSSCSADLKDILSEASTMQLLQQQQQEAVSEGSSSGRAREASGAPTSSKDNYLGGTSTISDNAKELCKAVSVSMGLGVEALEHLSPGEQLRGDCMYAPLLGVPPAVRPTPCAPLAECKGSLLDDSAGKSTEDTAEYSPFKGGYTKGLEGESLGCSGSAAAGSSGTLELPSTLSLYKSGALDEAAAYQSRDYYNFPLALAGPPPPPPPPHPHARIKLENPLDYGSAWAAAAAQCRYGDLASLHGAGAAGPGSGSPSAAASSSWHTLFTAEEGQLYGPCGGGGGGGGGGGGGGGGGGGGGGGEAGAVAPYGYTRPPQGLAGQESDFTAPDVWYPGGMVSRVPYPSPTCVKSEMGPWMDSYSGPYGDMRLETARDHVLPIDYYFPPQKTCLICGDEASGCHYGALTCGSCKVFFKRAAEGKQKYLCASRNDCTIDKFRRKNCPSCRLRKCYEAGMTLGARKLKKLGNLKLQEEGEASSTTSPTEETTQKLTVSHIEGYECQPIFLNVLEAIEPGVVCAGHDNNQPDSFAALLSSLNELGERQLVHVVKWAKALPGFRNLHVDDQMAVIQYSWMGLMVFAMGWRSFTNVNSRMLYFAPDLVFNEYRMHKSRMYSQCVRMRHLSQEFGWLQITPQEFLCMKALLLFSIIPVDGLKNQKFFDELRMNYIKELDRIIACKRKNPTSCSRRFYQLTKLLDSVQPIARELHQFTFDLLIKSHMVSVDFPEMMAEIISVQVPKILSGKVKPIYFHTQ
In short: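 Read-out is the ratio of nucleolar to cytoplasmic AR-RFP fluorescence, imaged by high-content microscopy in U2OS cells coexpressing TIF2-GFP. Single-point 20 uM screen, triplicate confirmation, then 0.195–50 uM dose response; activity referenced to DHT baseline.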

[2] = biological target: Ratio of Nucleoli Translocation and Cytoplasm, AR (gene 367) (UniProt P10275); experiment: UPITT_HCI_U2OS_AR_TIF2_Nucleoli_Cytoplasm_Ratio_Agonist: University of Pittsburgh U2OS Androgen Receptor-Transcriptional Intermediary Factor 2 (AR-TIF2) Agonism High Content Imaging Assay for Ratio of Nucleoli Translocation and Cytoplasm (AID 2284000; active = hit-call score of the fitted dose curve at least 0.9, where 1 is the maximum;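 also: hits raise the red nucleolar to cytoplasm ratio above vehicle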)
In short: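 Compounds tested at 20 uM final in primary screen (0.2% DMSO) and 0.195-50 uM final in dose-response (0.5% DMSO). Imaging of human U2OS cells bearing RFP-AR and GFP-TIF2; endpoint is nucleoli/cytoplasm red signal ratio, positive direction relative to DMSO.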

[3] = CCTE_Shafer_MEA_acute_spike_number: CCTE's Neural Acute Assay for Total Number of Spikes, Shafer Lab (AID 2284008);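 as to AC50: curve fitted for decrease in spike count so AC50 reflects inhibitors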
In short: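 Cortical neurons from rat, matured to DIV 13 or 15 on microelectrode arrays, are recorded at 37 C before and during 40-min exposure to 0.03-40 uM compound. Wells need >/= 10 active electrodes.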

[4] = CCTE_Shafer_MEA_acute_firing_rate_mean: CCTE's Neural Acute Assay for Mean Firing Rate, Shafer Lab (AID 2284009);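 also: analyzed for loss of signal so actives lower firing rate relative to DMSO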
In short: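 Primary rat cortical neurons on 16-electrode MEA wells were exposed on DIV 13 or 15 to compound (0.03-40 uM). Spike counts per recording time, averaged over electrodes, were compared between 40-min baseline and 40-min post-exposure recordings as percent change.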

[5] = CCTE_Harrill_HTTr_Viability_MCF7: CCTE's 6-hour Cell Viability Assessment for the High-Throughput Transcriptomics (HTTr) Platform, in MCF-7 cells cultured in DMEM + 10% fetal bovine serum, Harrill Lab (AID 2284010)
In short: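 PI exclusion, high-content imaging; 8-pt dilution series, 6 h exposure; bidirectional fit vs DMSO (neg. ctrl/baseline); gain of signal = loss of membrane integrity.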

[6] = CCTE_Harrill_HTTr_Apoptosis_MCF7: CCTE's 6-hour Apoptosis Assessment for the High-Throughput Transcriptomics (HTTr) Platform, in MCF-7 cells cultured in DMEM + 10% fetal bovine serum, Harrill Lab (AID 2284011)
In short: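 Cells are dosed with test chemicals at eight concentrations and imaged 6 hours later for caspase-3/7 activity using a green fluorogenic detection reagent. Activity is fitted in both directions against DMSO controls.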

[7] = CCTE_Simmons_MITO_basal_resp_rate: CCTE's HepG2 Seahorse XF Respirometric Screening Assay at Basal Respiratory State, Simmons Lab (AID 2284001); details: actives raise or lower the signal
In short: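 Basal-phase OCR in HepG2 cells, read at 6-min intervals across a 72-min run, with test compound injected at 125 nM–100 uM final (7 points). Fitted both directions against DMSO; three biological replicates per concentration.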

[8] = CCTE_Simmons_MITO_max_resp_rate: CCTE's HepG2 Seahorse XF Respirometric Screening Assay at Maximal Respiratory State [uncoupled], Simmons Lab (AID 2284002); details: actives raise or lower the signal
In short: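 Maximal respiration in HepG2 cells is recorded as OCR by Seahorse XF following FCCP injection. Compounds span 125 nM–100 uM final; activity is called in either direction against DMSO.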

[9] = CCTE_Simmons_MITO_inhib_resp_rate: CCTE's HepG2 Seahorse XF Respirometric Screening Assay at Inhibited Respiratory State [full ETC block], Simmons Lab (AID 2284006); details: actives raise or lower the signal
In short: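 OCR read-out in the inhibited phase following rotenone/antimycin A, after compound and FCCP injections, in HepG2 cells. Seven concentrations (125 nM to 100 uM final), three biological replicates, 6-min cycles over 72 min; DMSO baseline.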

[10] = CCTE_Simmons_MITO_viability: CellTiter-Glo Viability Assessment for CCTE's HepG2 Seahorse XF Respirometric Screening Assay [post-hoc], Simmons Lab (AID 2284007; active = hit-call score of the fitted dose curve at least 0.9, where 1 is the maximum)
In short: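 Luciferase-coupled ATP luminescence, single endpoint. HepG2, post-respirometry. Compound 125 nM–100 uM final, 7 conc., 90 min. n=3 biological, technical singles. DMSO vehicle/baseline; dichlone 10 nM–100 uM, 8 conc., as positive control.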

Measured: AC50

CCCCC(CC)C(=O)OCCOCCOCCOC(=O)C(CC)CCCC (stereo not drawn)
inactive: [1] | [2] | [3] | [4] | [5] | [6]

O=C1CN(N=Cc2ccc([N+](=O)[O-])o2)C(=O)N1
active: [8] 12.7 µM | [9] 46.8 µM
inactive: [7] | [10] | [5] | [6]

O=C(O)c1cccc(C[C@@H]2COc3ccc(OCc4nc5cc(F)ccc5s4)cc3[C@@H]2O)c1
inactive: [7] | [9] | [10] | [5] | [6]
active: [8] 25 µM

Cc1ncc([C@@H](CCCCCCc2ccc3c(n2)NCCC3)CC(=O)O)cn1
inactive: [3] | [4]
active: [5] 0.0626 µM | [6] 1.6 µM

c1ccc(C(O[C@@H]2CCCN(CCc3ccc4c(c3)OCO4)C2)c2ccccc2)cc1
inactive: [3] | [4] | [5] | [6]

OCc1ccccc1
inactive: [1] | [3] | [4] | [5] | [6]

CCc1cccc(CC)c1N
inactive: [1] | [2] | [5] | [6]

O=c1[nH]cnc2c1ncn2[C@H]1CC[C@@H](CO)O1
inactive: [5] | [6]

CCN(CC)C(=S)SSC(=S)N(CC)CC
active: [1] 11.7 µM | [2] 64.4 µM
not listed: [3] | [4]
inactive: all other assays above

Cn1c(=O)c2[nH]cnc2n(C)c1=O
inactive: [3] | [4] | [5] | [6]

C=CCc1cc(S(=O)(=O)c2ccc(O)c(CC=C)c2)ccc1O
active: [7] 12.3 µM | [8] 8.67 µM
inactive: all other assays above

CCOc1ccc2[nH]cc(C(=O)NCc3ccccc3)c(=O)c2n1
inactive: [7] | [8] | [9] | [10] | [5] | [6]

COCc1nnc(-c2ccc[n+]([O-])c2)n1-c1c(Cl)c(Cl)cc2[nH]c(=O)c(=O)[nH]c12
inactive: [2] | [3] | [4] | [5] | [6]

COc1cc(C(C)C)c2c(c1)S(=O)(=O)N(COc1cc(=O)n3cccc(OCCN4CCCCC4)c3n1)C2=O
inactive: [1] | [2] | [3] | [4] | [5] | [6]

c1ccc2cc3ccccc3cc2c1
active: [3] 0.003 µM | [4] 0.003 µM
inactive: [5] | [6]

CCc1ccc(O)c(C(C)(C)C)c1
active: [3] 0.679 µM | [4] 0.672 µM
not listed: [1] | [2]
inactive: all other assays above

O=S(=O)(O)c1ccc(N=Nc2c(O)ccc3cc(S(=O)(=O)O)ccc23)cc1
inactive: [3] | [4] | [5] | [6]

O=C(NO)C1(NS(=O)(=O)c2ccc(Oc3ccc(F)cc3)cc2)CCOCC1
inactive: [9] | [10] | [5] | [6]
active: [7] 39.2 µM | [8] 31.2 µM

NC(=O)NN=Cc1ccc([N+](=O)[O-])o1
inactive: [8] | [10] | [5] | [6]
active: [7] 50 µM | [9] 50 µM

CCCCCCCC/C=C\CCCCCCCC(=O)OC[C@@H](O)[C@H]1OC[C@H](O)[C@H]1O
inactive: [3] | [4] | [5] | [6]

Cc1nccn1-c1ccc(Sc2cccc(C3(C(N)=O)CCOCC3)c2)cc1
inactive: [10] | [5] | [6]
active: [7] 9.2 µM | [8] 5.55 µM | [9] 13.2 µM

OCCOCCOCCO
inactive: [2] | [5] | [6]

O=C(O)c1ccc2c(c1)nc(C(=O)NC1CCN(C3CC3)CC1)n2Cc1cc(-c2ccc(Cl)s2)on1
inactive: [5] | [6]

CC(C)C(=O)Nc1ccc([N+](=O)[O-])c(C(F)(F)F)c1
inactive: [5] | [6]
active: [3] 5.06 µM | [4] 5.21 µM

CCCc1ccccc1
inactive: [3] | [4]

CCCCCCOC(=O)CC(CC(=O)OCCCCCC)(OC(=O)CCC)C(=O)OCCCCCC
inactive: [2] | [5] | [6]

Cc1nc(-c2ccccn2)ncc1C(=O)Nn1cc(C)c2cc(F)ccc21
inactive: [2] | [5] | [6]

CCCCOC(=O)c1ccccc1
inactive: [2] | [5] | [6]

CCCOc1ccc(S(=O)(=O)N2CCN(CC)CC2)cc1-c1nc2c(CC)n(Cc3ccccn3)nc2c(=O)[nH]1
inactive: [5] | [6]

CCCCCCCC1CCC(=O)O1 (stereo not drawn)
active: [7] 46.4 µM
not listed: [1] | [2] | [10]
inactive: all other assays above
